Results on two sequences are retold here after publication PMC7862700, “An all-to-all approach to the identification of sequence-specific readers for epigenetic DNA modifications on cytosine”.

Test in all cases: DAPPL (digital affinity profiling via proximity ligation, sequencing); 10 mM Tris-HCl pH 7.5, 50 mM NaCl, 1 mM DTT, 4% glycerol, room temperature, 30 min; GST-TFs on glutathione beads, 16-mer random dsDNA library, 0.1% formaldehyde crosslink after washing; high values mean tight binding
Holding throughout (conditions): protein: recombinant; tags: N-terminal GST; dsDNA, one strand shown

Experiment [1] deals with T1, FLI1 (Homo sapiens, UniProt Q01543 1-452).
T1 sequence: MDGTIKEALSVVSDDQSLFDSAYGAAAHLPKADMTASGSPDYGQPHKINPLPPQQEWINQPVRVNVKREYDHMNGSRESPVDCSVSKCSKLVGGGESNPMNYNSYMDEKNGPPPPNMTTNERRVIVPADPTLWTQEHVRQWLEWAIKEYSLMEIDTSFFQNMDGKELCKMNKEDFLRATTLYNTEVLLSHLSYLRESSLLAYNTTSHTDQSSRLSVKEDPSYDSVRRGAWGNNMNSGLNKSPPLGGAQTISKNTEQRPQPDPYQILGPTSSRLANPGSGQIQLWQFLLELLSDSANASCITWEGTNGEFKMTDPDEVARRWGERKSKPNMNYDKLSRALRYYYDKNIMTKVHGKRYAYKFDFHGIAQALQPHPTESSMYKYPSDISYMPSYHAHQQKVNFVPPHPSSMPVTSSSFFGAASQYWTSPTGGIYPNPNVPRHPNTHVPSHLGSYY
A digest of the protocol:
(§1)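 Binding signal is given per hexamer as its read frequency for a factor divided by its frequency in the tag-only sample. GST-fused human transcription factors were expressed in yeast, captured on glutathione beads, barcoded with DNA and pooled with that sample, then incubated with 200 nmole of a 16-mer random double-stranded DNA library in Tris/NaCl/DTT/glycerol buffer for 30 min at room temperature. The pools were then washed, crosslinked, proximity-ligated, amplified by PCR and sequenced on an Illumina NextSeq500.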

Experiment [2] has as its target T2, ELK1 (Homo sapiens, UniProt P19419 1-428).
T2 sequence: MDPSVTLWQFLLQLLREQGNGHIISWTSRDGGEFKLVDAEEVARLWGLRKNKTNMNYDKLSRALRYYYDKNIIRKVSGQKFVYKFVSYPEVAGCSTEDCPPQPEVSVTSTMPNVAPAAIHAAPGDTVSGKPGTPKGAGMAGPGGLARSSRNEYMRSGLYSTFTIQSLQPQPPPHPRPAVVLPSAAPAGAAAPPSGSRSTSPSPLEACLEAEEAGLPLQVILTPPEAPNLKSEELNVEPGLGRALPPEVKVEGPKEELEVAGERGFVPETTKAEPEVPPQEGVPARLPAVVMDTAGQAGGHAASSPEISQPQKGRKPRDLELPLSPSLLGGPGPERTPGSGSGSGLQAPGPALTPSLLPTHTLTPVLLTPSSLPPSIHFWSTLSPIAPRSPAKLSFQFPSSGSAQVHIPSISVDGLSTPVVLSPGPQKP
A digest of the protocol:
as §1

Experiment [3] deals with T3, GABPA (Homo sapiens, UniProt Q06546 1-454).
T3 sequence: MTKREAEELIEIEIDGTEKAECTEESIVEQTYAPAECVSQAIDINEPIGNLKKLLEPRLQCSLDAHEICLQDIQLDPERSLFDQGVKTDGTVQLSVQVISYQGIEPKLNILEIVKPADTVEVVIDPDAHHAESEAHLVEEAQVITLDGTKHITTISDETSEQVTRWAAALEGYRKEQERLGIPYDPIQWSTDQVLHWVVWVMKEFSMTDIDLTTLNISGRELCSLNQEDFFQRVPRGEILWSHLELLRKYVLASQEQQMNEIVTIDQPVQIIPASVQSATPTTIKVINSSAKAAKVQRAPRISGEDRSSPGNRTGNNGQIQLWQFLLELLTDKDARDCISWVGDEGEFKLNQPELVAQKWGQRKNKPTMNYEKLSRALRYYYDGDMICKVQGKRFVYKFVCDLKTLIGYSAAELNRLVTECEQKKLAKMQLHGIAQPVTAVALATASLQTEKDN
A digest of the protocol: as §1

Experiment [4] addresses T4, ERG (Homo sapiens, UniProt P11308 1-479).
T4 sequence: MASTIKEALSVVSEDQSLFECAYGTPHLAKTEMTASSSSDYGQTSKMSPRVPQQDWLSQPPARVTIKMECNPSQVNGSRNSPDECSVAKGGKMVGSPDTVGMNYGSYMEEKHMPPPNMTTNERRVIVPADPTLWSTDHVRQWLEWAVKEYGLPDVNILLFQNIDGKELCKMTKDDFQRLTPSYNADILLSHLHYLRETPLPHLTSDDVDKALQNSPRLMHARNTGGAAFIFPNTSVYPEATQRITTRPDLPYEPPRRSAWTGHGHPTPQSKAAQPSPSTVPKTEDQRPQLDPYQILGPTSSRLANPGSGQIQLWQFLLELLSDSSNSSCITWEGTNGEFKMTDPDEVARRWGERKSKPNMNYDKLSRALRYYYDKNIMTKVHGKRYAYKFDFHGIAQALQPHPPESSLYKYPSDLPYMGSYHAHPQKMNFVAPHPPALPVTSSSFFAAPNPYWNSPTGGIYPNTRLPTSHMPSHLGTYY
The procedure, abridged: as §1

For experiment [5], the target named is ELF1 (Homo sapiens, UniProt P32519 1-619). A digest of the protocol:
as §1

The target in experiment [6] is T5, EHF (Homo sapiens, UniProt Q9NZC4 1-300).
T5 sequence: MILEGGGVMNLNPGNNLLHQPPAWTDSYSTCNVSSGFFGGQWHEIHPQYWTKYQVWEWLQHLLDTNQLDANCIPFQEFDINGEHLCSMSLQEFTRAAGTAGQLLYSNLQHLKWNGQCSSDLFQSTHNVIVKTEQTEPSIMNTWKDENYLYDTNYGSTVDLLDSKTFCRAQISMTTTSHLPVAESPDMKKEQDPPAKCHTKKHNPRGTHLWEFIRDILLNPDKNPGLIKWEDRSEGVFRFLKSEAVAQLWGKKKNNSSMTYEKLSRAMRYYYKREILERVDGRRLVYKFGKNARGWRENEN
A digest of the protocol:
as §1

The target of experiment [7] is SPI1 (Homo sapiens, UniProt P17947 1-270). The procedure, abridged: as §1
Experiment [8] has as its target SPIB (Homo sapiens, UniProt Q01892 1-262). A digest of the protocol:
as §1

Experiment [9] has as its target T6, ELK3 (Homo sapiens, UniProt P41970 1-407).
T6 sequence: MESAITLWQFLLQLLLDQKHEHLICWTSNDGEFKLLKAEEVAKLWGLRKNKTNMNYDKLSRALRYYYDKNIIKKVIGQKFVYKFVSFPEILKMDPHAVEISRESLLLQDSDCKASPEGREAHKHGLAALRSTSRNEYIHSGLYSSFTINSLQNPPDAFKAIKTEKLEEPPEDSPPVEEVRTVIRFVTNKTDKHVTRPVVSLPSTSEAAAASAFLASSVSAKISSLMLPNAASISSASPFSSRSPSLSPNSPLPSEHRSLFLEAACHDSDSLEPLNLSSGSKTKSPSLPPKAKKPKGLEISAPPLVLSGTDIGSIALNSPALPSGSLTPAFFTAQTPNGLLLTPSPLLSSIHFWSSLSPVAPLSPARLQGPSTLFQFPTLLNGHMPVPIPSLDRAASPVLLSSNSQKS
A digest of the protocol:
as §1

The target of experiment [10] is T7, FEV (Homo sapiens, UniProt Q99581 1-238).
T7 sequence: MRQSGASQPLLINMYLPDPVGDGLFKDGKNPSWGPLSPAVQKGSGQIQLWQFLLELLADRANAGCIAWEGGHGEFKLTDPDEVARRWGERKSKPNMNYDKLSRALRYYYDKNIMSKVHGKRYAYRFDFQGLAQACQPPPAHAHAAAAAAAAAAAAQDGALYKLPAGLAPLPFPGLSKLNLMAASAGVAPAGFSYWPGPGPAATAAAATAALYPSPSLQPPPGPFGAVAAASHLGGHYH
A digest of the protocol: as §1

Experiment [11] deals with ETV5 (Homo sapiens, UniProt P41161 1-510). A digest of the protocol: as §1
Sequence of ETV5 (P41161 whole entry): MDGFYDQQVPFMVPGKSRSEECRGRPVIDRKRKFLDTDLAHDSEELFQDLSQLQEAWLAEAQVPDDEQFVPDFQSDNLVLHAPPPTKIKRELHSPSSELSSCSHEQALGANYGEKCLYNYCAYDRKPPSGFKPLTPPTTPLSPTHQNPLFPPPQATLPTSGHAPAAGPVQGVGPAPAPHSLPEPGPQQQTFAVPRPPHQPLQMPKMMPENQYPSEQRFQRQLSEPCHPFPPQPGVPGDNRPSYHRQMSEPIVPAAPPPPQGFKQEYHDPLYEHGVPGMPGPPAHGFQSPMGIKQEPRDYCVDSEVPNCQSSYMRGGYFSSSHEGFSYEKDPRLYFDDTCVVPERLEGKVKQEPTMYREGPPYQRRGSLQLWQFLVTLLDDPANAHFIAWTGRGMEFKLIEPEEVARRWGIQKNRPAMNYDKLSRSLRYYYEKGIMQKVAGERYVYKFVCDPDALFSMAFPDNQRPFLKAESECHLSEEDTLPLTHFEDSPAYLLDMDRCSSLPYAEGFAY
The target of experiment [12] is T8, SPIC (Homo sapiens, UniProt Q8N5J4 1-248).
T8 sequence: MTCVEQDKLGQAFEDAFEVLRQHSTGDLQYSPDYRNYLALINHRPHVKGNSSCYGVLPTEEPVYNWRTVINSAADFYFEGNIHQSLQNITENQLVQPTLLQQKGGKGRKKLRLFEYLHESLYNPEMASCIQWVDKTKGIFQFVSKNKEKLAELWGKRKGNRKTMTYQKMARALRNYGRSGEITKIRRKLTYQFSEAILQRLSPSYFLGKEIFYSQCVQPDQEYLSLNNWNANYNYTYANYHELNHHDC
The procedure, abridged:
as §1

Experiment [13] addresses ELF4 (Homo sapiens, UniProt Q99607 1-663). The procedure, abridged: as §1
The target in experiment [14] is T9, ELK4 (Homo sapiens, UniProt P28324-2 1-405).
T9 sequence: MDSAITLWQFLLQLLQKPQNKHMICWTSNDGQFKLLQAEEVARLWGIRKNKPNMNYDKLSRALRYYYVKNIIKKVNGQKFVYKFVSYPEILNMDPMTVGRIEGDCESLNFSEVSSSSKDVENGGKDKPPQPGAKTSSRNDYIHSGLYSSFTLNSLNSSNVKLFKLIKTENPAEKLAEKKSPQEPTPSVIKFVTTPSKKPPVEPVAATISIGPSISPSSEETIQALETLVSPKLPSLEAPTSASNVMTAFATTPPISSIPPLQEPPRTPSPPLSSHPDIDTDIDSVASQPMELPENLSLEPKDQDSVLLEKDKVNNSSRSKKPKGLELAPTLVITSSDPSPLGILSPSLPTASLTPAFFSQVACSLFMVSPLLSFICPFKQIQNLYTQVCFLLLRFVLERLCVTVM
A digest of the protocol:
as §1

For experiment [15], the target named is T10, ETV2 (Homo sapiens, UniProt O00321 1-342).
T10 sequence: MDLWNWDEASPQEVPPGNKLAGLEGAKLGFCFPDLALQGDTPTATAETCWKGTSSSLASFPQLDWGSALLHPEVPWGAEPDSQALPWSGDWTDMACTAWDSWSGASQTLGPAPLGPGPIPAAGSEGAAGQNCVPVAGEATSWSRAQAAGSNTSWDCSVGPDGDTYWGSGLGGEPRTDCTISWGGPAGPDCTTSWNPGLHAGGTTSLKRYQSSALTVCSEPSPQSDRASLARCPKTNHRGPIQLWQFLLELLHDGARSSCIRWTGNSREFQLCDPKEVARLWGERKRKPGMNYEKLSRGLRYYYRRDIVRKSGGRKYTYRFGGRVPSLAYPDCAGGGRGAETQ
A digest of the protocol:
as §1

Experiment [16] has as its target T11, ELF3 (Homo sapiens, UniProt P78545 1-371).
T11 sequence: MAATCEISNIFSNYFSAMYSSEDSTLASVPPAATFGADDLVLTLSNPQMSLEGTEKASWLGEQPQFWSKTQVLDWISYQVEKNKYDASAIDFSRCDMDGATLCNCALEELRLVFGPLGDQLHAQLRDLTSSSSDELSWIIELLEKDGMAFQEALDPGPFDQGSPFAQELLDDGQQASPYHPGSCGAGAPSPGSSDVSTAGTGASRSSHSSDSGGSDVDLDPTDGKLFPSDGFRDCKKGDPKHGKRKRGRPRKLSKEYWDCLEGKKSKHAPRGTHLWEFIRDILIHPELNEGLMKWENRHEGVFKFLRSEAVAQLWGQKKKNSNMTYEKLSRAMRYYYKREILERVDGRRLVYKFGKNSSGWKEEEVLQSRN
The procedure, abridged: as §1

Experiment [17] addresses CRX (Homo sapiens, UniProt O43186 1-299). A digest of the protocol: as §1
Experiment [18] concerns the target ETV1 (Homo sapiens, UniProt P50549 1-477). A digest of the protocol:
as §1

Sequence of ELF1 (P32519 whole entry): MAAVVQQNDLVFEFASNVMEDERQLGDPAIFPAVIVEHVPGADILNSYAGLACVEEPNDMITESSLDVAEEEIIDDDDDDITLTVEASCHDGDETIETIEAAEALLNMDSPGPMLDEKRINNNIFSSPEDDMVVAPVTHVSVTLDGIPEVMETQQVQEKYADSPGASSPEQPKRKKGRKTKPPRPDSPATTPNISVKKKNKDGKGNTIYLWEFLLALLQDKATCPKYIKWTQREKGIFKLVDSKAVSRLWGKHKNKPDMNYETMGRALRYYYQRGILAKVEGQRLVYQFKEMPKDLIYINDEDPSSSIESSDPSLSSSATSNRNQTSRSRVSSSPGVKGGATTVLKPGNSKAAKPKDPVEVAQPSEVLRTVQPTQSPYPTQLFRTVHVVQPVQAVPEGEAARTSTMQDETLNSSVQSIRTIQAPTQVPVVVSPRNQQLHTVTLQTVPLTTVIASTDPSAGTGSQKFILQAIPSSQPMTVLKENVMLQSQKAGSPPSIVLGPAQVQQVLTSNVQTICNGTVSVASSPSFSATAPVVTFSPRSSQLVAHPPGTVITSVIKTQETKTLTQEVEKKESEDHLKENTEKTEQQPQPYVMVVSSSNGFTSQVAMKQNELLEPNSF
Sequence of ETV1 (P50549 whole entry): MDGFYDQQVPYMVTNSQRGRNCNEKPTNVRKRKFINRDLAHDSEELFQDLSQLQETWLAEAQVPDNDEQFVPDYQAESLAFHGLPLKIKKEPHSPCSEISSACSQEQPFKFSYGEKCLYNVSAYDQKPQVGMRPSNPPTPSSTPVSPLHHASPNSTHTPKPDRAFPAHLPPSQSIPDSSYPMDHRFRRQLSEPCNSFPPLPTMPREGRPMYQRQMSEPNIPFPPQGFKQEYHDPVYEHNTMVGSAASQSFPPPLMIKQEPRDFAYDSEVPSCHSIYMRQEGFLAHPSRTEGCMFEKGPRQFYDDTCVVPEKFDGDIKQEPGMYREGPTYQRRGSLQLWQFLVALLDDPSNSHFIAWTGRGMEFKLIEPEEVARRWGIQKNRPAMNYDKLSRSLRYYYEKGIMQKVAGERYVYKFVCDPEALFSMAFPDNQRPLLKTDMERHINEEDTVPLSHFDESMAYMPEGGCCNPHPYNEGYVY
Sequence of SPIB (Q01892 whole entry): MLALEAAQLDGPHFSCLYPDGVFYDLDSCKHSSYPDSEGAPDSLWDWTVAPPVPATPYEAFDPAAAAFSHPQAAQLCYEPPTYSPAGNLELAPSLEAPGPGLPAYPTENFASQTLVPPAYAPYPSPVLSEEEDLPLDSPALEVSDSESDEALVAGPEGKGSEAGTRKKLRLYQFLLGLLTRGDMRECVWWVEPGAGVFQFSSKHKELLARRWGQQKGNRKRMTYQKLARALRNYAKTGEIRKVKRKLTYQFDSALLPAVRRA
Sequence of ELF4 (Q99607 whole entry): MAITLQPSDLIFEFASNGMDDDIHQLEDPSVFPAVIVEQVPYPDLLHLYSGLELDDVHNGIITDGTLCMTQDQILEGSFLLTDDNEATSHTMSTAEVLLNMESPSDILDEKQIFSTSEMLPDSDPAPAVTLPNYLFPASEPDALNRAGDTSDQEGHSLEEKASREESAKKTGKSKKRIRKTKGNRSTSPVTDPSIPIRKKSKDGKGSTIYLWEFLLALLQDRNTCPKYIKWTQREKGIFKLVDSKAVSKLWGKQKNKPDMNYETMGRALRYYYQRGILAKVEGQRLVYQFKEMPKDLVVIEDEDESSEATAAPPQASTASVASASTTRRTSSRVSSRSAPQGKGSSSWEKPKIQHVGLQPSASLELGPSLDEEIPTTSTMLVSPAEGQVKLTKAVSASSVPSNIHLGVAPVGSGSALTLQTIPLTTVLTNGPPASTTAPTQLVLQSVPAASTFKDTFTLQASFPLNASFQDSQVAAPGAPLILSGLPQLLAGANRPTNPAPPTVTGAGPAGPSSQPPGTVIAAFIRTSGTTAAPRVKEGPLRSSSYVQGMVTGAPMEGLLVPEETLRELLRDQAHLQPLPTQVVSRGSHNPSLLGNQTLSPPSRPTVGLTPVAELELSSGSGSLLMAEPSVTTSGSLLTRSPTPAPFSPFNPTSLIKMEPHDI
Sequence of CRX (O43186 whole entry): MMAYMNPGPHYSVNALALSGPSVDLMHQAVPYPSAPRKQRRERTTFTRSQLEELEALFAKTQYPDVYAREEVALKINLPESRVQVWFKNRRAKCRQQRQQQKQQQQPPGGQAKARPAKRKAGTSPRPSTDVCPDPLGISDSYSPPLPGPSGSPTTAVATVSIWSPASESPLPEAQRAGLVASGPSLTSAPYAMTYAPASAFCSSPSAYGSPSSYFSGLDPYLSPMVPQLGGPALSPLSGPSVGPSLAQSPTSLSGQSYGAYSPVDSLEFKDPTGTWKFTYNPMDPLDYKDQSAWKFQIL

Regarding TCCGTT, the binding signal is 1.44 fold enrichment (6-mer frequency, TF over GST control) in experiment [1]; 1.61 fold enrichment (6-mer frequency, TF over GST control) in [2]; 1.42 fold enrichment (6-mer frequency, TF over GST control) in experiment [3]; 1.68 fold enrichment (6-mer frequency, TF over GST control) in experiment [4]; 1.34 fold enrichment (6-mer frequency, TF over GST control) in experiment [5]; 1.4 fold enrichment (6-mer frequency, TF over GST control) in [6]. Besides, the binding signal was 1.53 fold enrichment (6-mer frequency, TF over GST control) in experiment [7]; 1.53 fold enrichment (6-mer frequency, TF over GST control) in experiment [8]; 1.54 fold enrichment (6-mer frequency, TF over GST control) in experiment [9]; 1.71 fold enrichment (6-mer frequency, TF over GST control) in [10]; 1.49 fold enrichment (6-mer frequency, TF over GST control) in experiment [11]; 1.62 fold enrichment (6-mer frequency, TF over GST control) in experiment [12]. Besides, the binding signal in [13] is 1.25 fold enrichment (6-mer frequency, TF over GST control); in [14], 1.48 fold enrichment (6-mer frequency, TF over GST control); in [15], 1.44 fold enrichment (6-mer frequency, TF over GST control); in experiment [16], 1.35 fold enrichment (6-mer frequency, TF over GST control); in experiment [17], 1.13 fold enrichment (6-mer frequency, TF over GST control); in experiment [18], 1.36 fold enrichment (6-mer frequency, TF over GST control).

As for TACAGG, the binding signal was 1.32 fold enrichment (6-mer frequency, TF over GST control) in experiment [1]; 1.16 fold enrichment (6-mer frequency, TF over GST control) in experiment [2]; 1.21 fold enrichment (6-mer frequency, TF over GST control) in [3]; 1.22 fold enrichment (6-mer frequency, TF over GST control) in [4]; 1.13 fold enrichment (6-mer frequency, TF over GST control) in experiment [5]; 1.17 fold enrichment (6-mer frequency, TF over GST control) in experiment [6]. Moreover, the binding signal was 1.12 fold enrichment (6-mer frequency, TF over GST control) in [7]; 1.2 fold enrichment (6-mer frequency, TF over GST control) in [8]; 1.03 fold enrichment (6-mer frequency, TF over GST control) in [9]; 1.23 fold enrichment (6-mer frequency, TF over GST control) in [10]; 1.24 fold enrichment (6-mer frequency, TF over GST control) in experiment [11]; 1.2 fold enrichment (6-mer frequency, TF over GST control) in experiment [12]. Moreover, the binding signal in experiment [13] was 1.14 fold enrichment (6-mer frequency, TF over GST control); in [14], 1.26 fold enrichment (6-mer frequency, TF over GST control); in [15], 1.15 fold enrichment (6-mer frequency, TF over GST control); in experiment [16] it was 1.15 fold enrichment (6-mer frequency, TF over GST control); in [17], 1.08 fold enrichment (6-mer frequency, TF over GST control); in [18], 1.15 fold enrichment (6-mer frequency, TF over GST control).
